# From PubChem BioAssay AID1159580 (chemical genetic matrix, 2015)
# Among all 5,500 compounds or so, about 2,000 (36%) were called active. Another 18% or so got no clear call; they are omitted. This is one part of the list. A number with no mark means an inactive call. Cut-off read from the data, not from the text of the source: active = normalized growth mostly below about 0.91 (no sharp cut-off); inconclusive = no clear call, values can overlap the other calls; inactive = mostly above about 0.92.
# Test: chemical genetic growth profiling, strain panel (AID 1159580);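 note: tested at 20 µM; growth read once vehicle control cultures reached saturation at 30 °C; 1 = growth at the plate median or of vehicle wells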
# Conditions: growth OD
compound,measurement,setting,value
O=S1OCC2C(CO1)C1(Cl)C(Cl)=C(Cl)C2(Cl)C1(Cl)Cl (centres undefined),normalized growth,"S. cerevisiae deletion strains, locus YJR043C, strain POL32, stronger effect = lower value",0.96
same,normalized growth,"S. cerevisiae deletion strains, locus YJR075W, strain HOC1, stronger effect = lower value",0.986
same,normalized growth,"S. cerevisiae deletion strains, locus YKL009W, strain mrt4, stronger effect = lower value",0.947
same,normalized growth,"S. cerevisiae deletion strains, locus YKL068W, stronger effect = lower value",0.964
same,normalized growth,"S. cerevisiae deletion strains, locus YKL085W, strain MDH1 (second series), stronger effect = lower value",0.982
same,normalized growth,"S. cerevisiae deletion strains, locus YKL085W, strain MDH1, stronger effect = lower value",0.982
same,normalized growth,"S. cerevisiae deletion strains, locus YKL160W, strain elf1, stronger effect = lower value",0.953
same,normalized growth,"S. cerevisiae deletion strains, locus YKL190W, strain CNB1, stronger effect = lower value",1
same,normalized growth,"S. cerevisiae deletion strains, locus YKR001C, strain vps1, stronger effect = lower value",0.975
same,normalized growth,"S. cerevisiae deletion strains, locus YKR026C, strain gcn3, stronger effect = lower value",0.987
same,normalized growth,"S. cerevisiae deletion strains, locus YKR091W, strain srl3, stronger effect = lower value",0.991
same,normalized growth,"S. cerevisiae deletion strains, locus YLL001W, strain dnm1, stronger effect = lower value",0.99
same,normalized growth,"S. cerevisiae deletion strains, locus YLL026W, stronger effect = lower value",1
same,normalized growth,"S. cerevisiae deletion strains, locus YLL041C, strain sdh2, stronger effect = lower value",0.992
same,normalized growth,"S. cerevisiae deletion strains, locus YLR027C, strain aat2, stronger effect = lower value",0.961
same,normalized growth,"S. cerevisiae deletion strains, locus YLR039C, strain RIC1, stronger effect = lower value",1.06
same,normalized growth,"S. cerevisiae deletion strains, locus YLR058C, strain SHM2, stronger effect = lower value",0.979
same,normalized growth,"S. cerevisiae deletion strains, locus YLR102C, strain apc9, stronger effect = lower value",0.973
same,normalized growth,"S. cerevisiae deletion strains, locus YLR221C, strain rsa3, stronger effect = lower value",0.931
same,normalized growth,"S. cerevisiae deletion strains, locus YLR258W, strain gsy2, stronger effect = lower value",0.973
same,normalized growth,"S. cerevisiae deletion strains, locus YLR262C, strain YPT6 (second series), stronger effect = lower value",1.06
same,normalized growth,"S. cerevisiae deletion strains, locus YLR262C, strain YPT6, stronger effect = lower value",1.05
same,normalized growth,"S. cerevisiae deletion strains, locus YLR268W, strain sec22, stronger effect = lower value",0.97
same,normalized growth,"S. cerevisiae deletion strains, locus YLR320W, strain mms22, stronger effect = lower value",0.961
same,normalized growth,"S. cerevisiae deletion strains, locus YLR330W, strain CHS5, stronger effect = lower value",0.984
same,normalized growth,"S. cerevisiae deletion strains, locus YLR342W, strain FKS1 (second series), stronger effect = lower value",0.872
same,normalized growth,"S. cerevisiae deletion strains, locus YLR342W, strain FKS1, stronger effect = lower value",0.991
same,normalized growth,"S. cerevisiae deletion strains, locus YLR357W, strain rsc2, stronger effect = lower value",0.996
same,normalized growth,"S. cerevisiae deletion strains, locus YLR370C, strain arc18, stronger effect = lower value",0.997
same,normalized growth,"S. cerevisiae deletion strains, locus YLR371W, strain rom2, stronger effect = lower value",0.949
same,normalized growth,"S. cerevisiae deletion strains, locus YLR384C, strain iki3, stronger effect = lower value",1
same,normalized growth,"S. cerevisiae deletion strains, locus YLR418C, strain cdc73, stronger effect = lower value",0.946
same,normalized growth,"S. cerevisiae deletion strains, locus YML016C, strain PPZ1, stronger effect = lower value",0.991
same,normalized growth,"S. cerevisiae deletion strains, locus YML032C, strain rad52, stronger effect = lower value",0.974
same,normalized growth,"S. cerevisiae deletion strains, locus YML120C, strain ndi1, stronger effect = lower value",0.983
same,normalized growth,"S. cerevisiae deletion strains, locus YML124C, strain tub3, stronger effect = lower value",0.976
same,normalized growth,"S. cerevisiae deletion strains, locus YMR058W, strain fet3, stronger effect = lower value",0.976
same,normalized growth,"S. cerevisiae deletion strains, locus YMR078C, strain ctf18, stronger effect = lower value",0.977
same,normalized growth,"S. cerevisiae deletion strains, locus YMR125W, strain sto1, stronger effect = lower value",0.998
same,normalized growth,"S. cerevisiae deletion strains, locus YMR129W, stronger effect = lower value",0.992
same,normalized growth,"S. cerevisiae deletion strains, locus YMR205C, strain PFK2, stronger effect = lower value",0.91
same,normalized growth,"S. cerevisiae deletion strains, locus YMR223W, strain ubp8, stronger effect = lower value",0.955
same,normalized growth,"S. cerevisiae deletion strains, locus YMR231W, strain pep5, stronger effect = lower value",0.97
same,normalized growth,"S. cerevisiae deletion strains, locus YMR263W, strain SAP30, stronger effect = lower value",0.946
same,normalized growth,"S. cerevisiae deletion strains, locus YMR307W, strain GAS1, stronger effect = lower value",0.978
same,normalized growth,"S. cerevisiae deletion strains, locus YNL067W, strain RPL9B, stronger effect = lower value",0.981
same,normalized growth,"S. cerevisiae deletion strains, locus YNL071W, strain lat1, stronger effect = lower value",0.966
same,normalized growth,"S. cerevisiae deletion strains, locus YNL128W, strain TEP1, stronger effect = lower value",0.975
same,normalized growth,"S. cerevisiae deletion strains, locus YNL153C, strain GIM3, stronger effect = lower value",0.987
same,normalized growth,"S. cerevisiae deletion strains, locus YNL209W, strain ssb2, stronger effect = lower value",0.991
same,normalized growth,"S. cerevisiae deletion strains, locus YNL233W, strain BNI4, stronger effect = lower value",1
same,normalized growth,"S. cerevisiae deletion strains, locus YNL248C, strain rpa49, stronger effect = lower value",0.992
same,normalized growth,"S. cerevisiae deletion strains, locus YNL250W, strain rad50, stronger effect = lower value",0.957
same,normalized growth,"S. cerevisiae deletion strains, locus YNL271C, strain bni1, stronger effect = lower value",0.971
same,normalized growth,"S. cerevisiae deletion strains, locus YNL298W, strain CLA4, stronger effect = lower value",0.946
same,normalized growth,"S. cerevisiae deletion strains, locus YNL307C, strain MCK1, stronger effect = lower value",0.885 (active)
same,normalized growth,"S. cerevisiae deletion strains, locus YNL322C, strain KRE1 (second series), stronger effect = lower value",0.986
same,normalized growth,"S. cerevisiae deletion strains, locus YNL322C, strain KRE1, stronger effect = lower value",0.978
same,normalized growth,"S. cerevisiae deletion strains, locus YNR049C, strain mso1, stronger effect = lower value",0.997
same,normalized growth,"S. cerevisiae deletion strains, locus YNR052C, strain pop2, stronger effect = lower value",0.968
same,normalized growth,"S. cerevisiae deletion strains, locus YOL006C, strain TOP1, stronger effect = lower value",0.822
same,normalized growth,"S. cerevisiae deletion strains, locus YOL012C, strain htz1",0.777
same,normalized growth,"S. cerevisiae deletion strains, locus YOL147C, strain pex11, stronger effect = lower value",0.991
same,normalized growth,"S. cerevisiae deletion strains, locus YOR001W, strain rrp6, stronger effect = lower value",0.978
same,normalized growth,"S. cerevisiae deletion strains, locus YOR061W, strain CKA2, stronger effect = lower value",0.987
same,normalized growth,"S. cerevisiae deletion strains, locus YOR069W, strain VPS5, stronger effect = lower value",0.979
same,normalized growth,"S. cerevisiae deletion strains, locus YOR070C, strain gyp1, stronger effect = lower value",0.979
same,normalized growth,"S. cerevisiae deletion strains, locus YOR080W, strain dia2, stronger effect = lower value",0.991
same,normalized growth,"S. cerevisiae deletion strains, locus YOR083W, strain WHI5, stronger effect = lower value",0.942
same,normalized growth,"S. cerevisiae deletion strains, locus YOR106W, strain vam3, stronger effect = lower value",0.884
same,normalized growth,"S. cerevisiae deletion strains, locus YOR136W, strain idh2, stronger effect = lower value",0.98
same,normalized growth,"S. cerevisiae deletion strains, locus YOR144C, strain elg1, stronger effect = lower value",0.984
same,normalized growth,"S. cerevisiae deletion strains, locus YOR184W, strain ser1, stronger effect = lower value",0.887
same,normalized growth,"S. cerevisiae deletion strains, locus YOR265W, strain rbl2, stronger effect = lower value",0.993
same,normalized growth,"S. cerevisiae deletion strains, locus YOR270C, strain vph1, stronger effect = lower value",0.633 (active)
same,normalized growth,"S. cerevisiae deletion strains, locus YOR290C, strain snf2, stronger effect = lower value",0.937
same,normalized growth,"S. cerevisiae deletion strains, locus YOR316C, strain cot1, stronger effect = lower value",0.975
same,normalized growth,"S. cerevisiae deletion strains, locus YPL051W, strain arl3, stronger effect = lower value",0.988
same,normalized growth,"S. cerevisiae deletion strains, locus YPL055C, strain LGE1, stronger effect = lower value",0.974
same,normalized growth,"S. cerevisiae deletion strains, locus YPL078C, strain atp4, stronger effect = lower value",0.987
same,normalized growth,"S. cerevisiae deletion strains, locus YPL106C, strain sse1, stronger effect = lower value",0.993
same,normalized growth,"S. cerevisiae deletion strains, locus YPL240C, strain hsp82, stronger effect = lower value",0.991
same,normalized growth,"S. cerevisiae deletion strains, locus YPL241C, strain CIN2, stronger effect = lower value",0.985
same,normalized growth,"S. cerevisiae deletion strains, locus YPR119W, strain clb2, stronger effect = lower value",0.976
same,normalized growth,"S. cerevisiae deletion strains, locus YPR141C, strain kar3, stronger effect = lower value",0.98
same,normalized growth,"S. cerevisiae deletion strains, locus YPR163C, strain tif3, stronger effect = lower value",0.978
same,normalized growth,"S. cerevisiae deletion strains, locus YPR167C, strain met16, stronger effect = lower value",0.971
same,normalized growth,"S. cerevisiae deletion strains, strain wtn01, stronger effect = lower value",0.954
same,normalized growth,"S. cerevisiae strains, strain wild type, stronger effect = lower value",0.987
